Assay outcomes: PubChem, National Center for Advancing Translational Sciences (NCATS)
KB-3-1 tox = qHTS assay for MDR1-selective chemotherapeutics: Primary screen using the parental adenocarcinoma cell KB-3-1; KB-3-1 viability, CellTiter-Glo ATP luminescence, 72 h; Potency, µM (titrated, usually from 46.1 µM), most hits filed as cytotoxic; hit rate 1.4% among 400,000; further: on the % scale 0 is the no-effect control and ±100 the full control effect; nearly all actives have a fitted effect of over 60% in size
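Using CellTiter-Glo luminescence, growth of non-resistant KB-3-1 adenocarcinoma cells is assessed 72 h after pin-tool compound addition at 37 °C. Normalized responses across the concentration series yield fitted curves.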
HT1080NT lethal = qHTS for induction of synthetic lethality in tumor cells producing 2HG: qHTS for the HT-1080-NT fibrosarcoma cell line. Potency, µM (doses to about 46.1 µM), inactives show at the highest dose activity, negative = less viability, most hits filed as cytotoxic. AID 686970, 2013. hit rate 1.6% among 360,000. HT-1080-NT fibrosarcoma viability, CellTiter-Glo ATP luminescence, 48 h;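 further: NT is the 2HG producing partner of a matched IDH1 knockdown line; 0% = DMSO-treated cells and -100% = media-only wells without cells; nearly all actives have a fitted effect of over 55% in size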
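HT-1080-NT; 750 cells/well; 5% FBS RPMI; 48 h compound, 37 degrees C; CellTiter-Glo luminescence; curve fitting and curve-class assignment.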
KB-V1 MDR tox = qHTS assay for MDR1-selective chemotherapeutics: Primary screen using the drug-selected MDR subline cells KB-V1 | KB-V1 MDR cells viability, CellTiter-Glo, 72 h | Potency, µM (doses to about 46.1 µM), actives largely listed as cytotoxic | hit rate 3.4% among 400,000; further: on the % scale 0 is the no-effect control and ±100 the full control effect; nearly all actives have a fitted effect of over 60% in size
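Readout: CellTiter-Glo luminescence, 10 min after addition. Cells: KB-V1 MDR subline, 72 h at 37 degrees C with compound. Analysis: corrected, normalized data fitted to concentration-effect curves.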
MCF10A rereplic = A quantitative high throughput screen for small molecules that induce DNA re-replication in MCF 10a normal breast cells; MCF 10A DNA re-replication, Hoechst nuclear intensity, 48 h; Potency, µM (top dose mostly 46.1 µM), for inactives: at the highest dose activity, positive = re-replication, actives largely listed as activators; AID 624296, 2012; hit rate 2.9% among 350,000; further: % of control where 0% means no effect; nearly all actives have a fitted effect of over 50% in size
HT1080 IDH1KD tx = qHTS for induction of synthetic lethality in tumor cells producing 2HG: qHTS for the HT-1080-IDH1KD cell line. HT-1080 IDH1 knockdown viability, ATP luminescence, 48 h. Potency, µM (highest dose often 46.1 µM), inactives show at the top dose activity, negative = toxicity, actives largely listed as cytotoxic. hit rate 2% among 360,000. AID 686971, 2013;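 further: 0% = DMSO wells and -100% = cell-free medium wells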
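% activity derives from luminescence (CellTiter-Glo), normalised to DMSO and no-cell wells. HT-1080-IDH1KD cells, 750/well, had 48 h compound exposure at 37 °C.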
SW480 rereplic = A quantitative high throughput screen for small molecules that induce DNA re-replication in SW480 colon adenocarcinoma cells. hit rate 1.8% among 340,000. SW480 DNA re-replication, Hoechst DNA content imaging, 48 h. Potency, µM (series often up to 46.1 µM), inactives show at the top dose re-replication activation, hits mostly activators. AID 624297, 2012; further: % of control where 0% means no effect; nearly all actives have a fitted effect of over 55% in size
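Readout is total intensity of Hoechst-stained nuclei, excited at 405 nm and collected at 500-530 nm. Compound treatment lasted 48 hr at 37 C in 5% CO2 before staining.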
Active calls of the source: *; i = inactive; ? = inconclusive; . = not tested or not shown; [ ] = another dose, or the depositor's remark. A selection: hits, their analogues and other compounds. The true share with any hit is near 8%. The call rests on the fitted dose curve; in most records, active means well fitted curve in the direction sought with a large enough effect; inconclusive means small, poorly fitted or top-dose-only effect, or another doubt; inactive means no such curve, though single readings can be large; an effect the other way counts as inactive or inconclusive. Potency means the concentration at half of the fitted maximal effect.

SMILES | KB-3-1 tox | HT1080NT lethal | KB-V1 MDR tox | MCF10A rereplic | HT1080 IDH1KD tx | SW480 rereplic
CCC(C)NC(=O)CSc1nc2c(sc3ccccc32)c(=O)n1Cc1ccccc1Cl (centres undefined) | i | . | i | . | . | .
O=S(=O)(c1ccccc1)N1CCC(O)(CSc2ccc(Cl)cc2)CC1 | ? | ? | 23µM* | ? | -15% | 4%
CCN(C[C@H]1N[C@@](Cc2ccccc2)(C(=O)OC)[C@H]2C(=O)N(Cc3ccccc3)C(=O)[C@@H]12)C(=O)Nc1ccc(F)cc1 | ? | 0% | i | 15% | -15% | ?
Cc1ccc(CSc2nnc(-c3cccs3)n2C)cc1 | i | 0% | i | -14% | -9% | 3%
O=C(c1ccc2c(c1)N(Cc1ccccc1)C(=O)CS2)N1CCOCC1 | i | 6% | 15µM* | 12% | -5% | -1%
O=C(NC1CCCC1)c1ccc(CS(=O)(=O)c2cccc(C(F)(F)F)c2)o1 | i | -4% | ? | 2% | -1% | 7%
Cc1ccnc(NC(c2ccsc2)c2ccc3ccc(C)nc3c2O)c1 (centres undefined) | i | ? | i | ? | 15µM* | ?
COc1ccccc1NS(=O)(=O)c1cc(C(=O)N2CCN(C(=O)c3ccco3)CC2)ccc1F | i | 22% | i | 14% | 1% | 8%
Cc1cccc(C)c1NC(=S)NC(=O)CCc1ccccc1 | i | 10µM* | ? | ? | 11µM* | 3.3µM*
O=C(CC(SCCO)c1ccc2c(c1)OCO2)c1cccs1 (centres undefined) | i | ? | i | -3% | ? | -3%
CN(C)/C=C/C(=O)c1ccc2noc(-c3ccccc3)c2c1 | i | ? | ? | 21µM* | -14% | 25%
Oc1cncc(-c2cccnc2)c1 | i | 0% | i | 4% | 4% | -3%
Cc1cccc(OCC(=O)NCC(=O)N/N=C/c2ccc(O)cc2O)c1 | i | -19% | ? | ? | 18µM* | ?
COc1ccc(CNC(=O)Nc2cn(CC(C)C)c(=O)c3ccccc23)cc1 | i | . | i | . | . | .
CC(=O)Nc1nonc1-c1nnc(SCc2ccc(Cl)cc2)n1C | i | . | i | . | . | .
COc1cc(/C=C/C(=O)/C=C(O)/C=C/c2ccc(O)c(OC)c2)ccc1O | ? | ? | i | 33µM* | ? | 30µM*
CO/N=C/c1ccc(Oc2ccc([N+](=O)[O-])cc2[N+](=O)[O-])c(OC)c1 | i | ? | ? | ? | ? | ?
Cc1noc(C)c1C(=O)N1CCC(CO)(Cc2ccccc2)CC1 | i | 4% | i | 4% | -5% | 0%
NS(=O)(=O)c1ccc(Sc2nc3ccccc3s2)c([N+](=O)[O-])c1 | i | ? | ? | 5.8µM* | 7.3µM* | -22%
